The values below come from PubChem BioAssay (Tox21).

Assay [1] is described as follows: Human pregnane X receptor (PXR) small molecule agonists, qHTS cell viability counter screen (AID 1346977). Note: nearly all actives have a fitted effect of over 50% in size. Note: potency is the fitted concentration of half-maximal effect. The procedure, abridged: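 PXR-Luc HepG2 cells (2,000/well, 5% charcoal-stripped FBS) preincubated 5 hr, then exposed to compounds 24 hr at 37 C. Viability read in the same wells by CellTiter-Fluor fluorescence, reagent added at 23 hr, 1 hr incubation.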
For orientation: qHTS replaces the single test concentration by a dilution series.

Assay [2] in a line: Caspase-3/7 induction in HepG2 cells by small molecules, qHTS assay (AID 1346978). Note: nearly all actives have a fitted effect of over 15% in size. Note: potency is the fitted concentration of half-maximal effect. Put shortly: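 Wild-type HepG2 cells, 2,000/well, settled 5 hr at 37 C and 5% CO2, then compound-treated for 17 hr; caspase-3/7 activity read by luminescent Caspase-Glo 3/7 after 30 min at room temperature.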
Assay [3] is described as follows: Caspase-3/7 induction in CHO-K1 cells by small molecules, qHTS cell viability counter screen (AID 1346979). Note: nearly all actives have a fitted effect of over 35% in size. Note: potency is the fitted concentration of half-maximal effect. The procedure, abridged:
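Wild-type CHO-K1 cells (1,500/well) treated with compound after 5 h plating; after 16 h at 37C, viability read as CellTiter-Fluor fluorescence following 1 h reagent incubation, in the same wells as the caspase read.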

The nature of assay [4]: Caspase-3/7 induction in CHO-K1 cells by small molecules, qHTS assay (AID 1346980). Note: nearly all actives have a fitted effect of over 15% in size. The procedure, abridged: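 Wild-type CHO-K1 cells exposed to compounds for 17hr at 37 C, 5% CO2. Caspase-3/7 activity then measured by Caspase-Glo 3/7 luminescence after 30min at room temperature.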
Assay [5] can be described thus: Caspase-3/7 induction in HepG2 cells by small molecules, qHTS cell viability counter screen (AID 1346981). Note: nearly all actives have a fitted effect of over 30% in size. Note: potency is the fitted concentration of half-maximal effect. The procedure, abridged:
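Treatment of HepG2 cells with DMSO-delivered compounds ran 16 hr at 37 C following a 5-hr pre-incubation of 2,000 cells/well. CellTiter-Fluor fluorescence, read after 1 hr, served as the viability measure in a qHTS format.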

For assay [6], the target named is Nuclear receptor subfamily 1 group I member 2 (Homo sapiens) (UniProt O75469). In words: Human pregnane X receptor (PXR) small molecule agonists, qHTS assay (AID 1346982). Note: nearly all actives have a fitted effect of over 35% in size. Note: potency is the fitted concentration of half-maximal effect. Put shortly:
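Stable HepG2 line reporting PXR-mediated CYP3A4 expression via luciferase. Treatment: 24 hr with compounds in DMSO at 37 C. Detection: ONE-Glo luminescence.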

Assay [7] addresses Nuclear receptor subfamily 1 group I member 2 (Rattus norvegicus) (UniProt Q9R1A7). Put plainly: Rat pregnane X receptor (rPXR) activation by small molecules, qHTS assay (AID 1346983). Note: nearly all actives have a fitted effect of over 20% in size. The settings on record: rPXR luciferase reporter cells, One-Glo luminescence, 24 h; max activation: stronger effect = higher value. The procedure, abridged: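 Cell-based rPXR activation assay: rPXR cells, 2,000 per well, rested 5hr at 37 C, then exposed to compounds in DMSO for 24 hr at 37 C. Luciferase activity read by One-Glo luminescence after 30 min at room temperature.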

Assay [8] addresses Nuclear receptor subfamily 1 group I member 2 (Homo sapiens) (UniProt O75469). Put plainly: Human pregnane X receptor (PXR) activation by small molecules, qHTS assay (AID 1346985). Note: nearly all actives have a fitted effect of over 40% in size. Note: potency is the fitted concentration of half-maximal effect. Put shortly: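 DPX-2 cells (HepG2 co-transfected with a PXR response element and a CYP3A4-promoter luciferase construct) were seeded at 2,000 per well, rested 5 hr at 37C, then exposed to DMSO-dissolved compounds for 24 hr. Activation was read as luciferase luminescence.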

Assay [9] has as its target Cytochrome P450 2D6 (Homo sapiens) (UniProt P10635). Put plainly: Cytochrome P450 Family 2 Subfamily D Member 6 (CYP2D6) small molecule antagonists: luciferase reporter qHTS assay (AID 1671196). Note: nearly all actives have a fitted effect of over 50% in size. Note: potency is the fitted concentration of half-maximal effect. Put shortly:
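Chemicals tested for interference with CYP2D6 activity; proluciferin substrate, NADPH regeneration, 1 h at room temperature, luminescent detection.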

Assay [10] has as its target Cytochrome P450 2C19 (Homo sapiens) (UniProt P33261). In words: Cytochrome P450 Family 2 Subfamily C Member 19 (CYP2C19) small molecule antagonists: luciferase reporter qHTS assay (AID 1671197). Note: nearly all actives have a fitted effect of over 65% in size. Note: potency is the fitted concentration of half-maximal effect. Put shortly: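 Inhibition of CYP2C19 was scored from loss of luminescence in a P450-Glo proluciferin substrate assay, NADPH-started and run 1 h at 37C, with ketoconazole as positive control.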
On the technique in general: In a reporter assay the amount or activity of a reporter protein is the signal.

The target of assay [11] is Cytochrome P450 2C9 (Homo sapiens) (UniProt P11712). In words: Cytochrome P450 Family 2 Subfamily C Member 9 (CYP2C9) small molecule antagonists: luciferase reporter qHTS assay (AID 1671198). Note: nearly all actives have a fitted effect of over 50% in size. Note: potency is the fitted concentration of half-maximal effect. Put shortly:
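P450-Glo proluciferin substrate with CYP2C9 enzyme; 10 min RT preincubation, then NADPH regeneration 1 h at 37C; luciferin detection reagent 20 min RT, luminescence in relative luminescence units.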

For assay [12], the target named is Voltage-gated inwardly rectifying potassium channel KCNH2 (Homo sapiens) (UniProt Q12809). Put plainly: Human Ether-a-go-go-Related Gene (hERG) channel small molecule antagonists: fluorescence cell-based qHTS assay (AID 1671200). Note: nearly all actives have a fitted effect of over 50% in size. Note: potency is the fitted concentration of half-maximal effect. Put shortly:
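hERG-U2OS cells plated overnight at 37 C, loaded with FluxOR II dye 1 h at RT in dark; after 10 min, thallium stimulus added. Fluorescence (480/540 nm) read kinetically for 2 min at 1 s intervals.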
(In general: hERG is a cardiac potassium channel; its block is linked to QT prolongation.)

For assay [13], the target named is Cytochrome P450 3A4 (Homo sapiens) (UniProt P08684). Put plainly: Cytochrome P450 Family 3 Subfamily A Member 4 (CYP3A4) small molecule antagonists: luciferase reporter qHTS assay (AID 1671201). Note: nearly all actives have a fitted effect of over 50% in size. Note: potency is the fitted concentration of half-maximal effect. Put shortly: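 P450-Glo CYP3A4 luminescent assay: compounds preincubated 10 min at room temperature with enzyme and proluciferin substrate, NADPH regeneration added, 1 h room-temperature reaction, stopped with luciferin detection reagent; luminescence read after 20 min. Ketoconazole positive control.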
Sequence of Cytochrome P450 3A4 (Homo sapiens) (P08684 whole entry, looked up): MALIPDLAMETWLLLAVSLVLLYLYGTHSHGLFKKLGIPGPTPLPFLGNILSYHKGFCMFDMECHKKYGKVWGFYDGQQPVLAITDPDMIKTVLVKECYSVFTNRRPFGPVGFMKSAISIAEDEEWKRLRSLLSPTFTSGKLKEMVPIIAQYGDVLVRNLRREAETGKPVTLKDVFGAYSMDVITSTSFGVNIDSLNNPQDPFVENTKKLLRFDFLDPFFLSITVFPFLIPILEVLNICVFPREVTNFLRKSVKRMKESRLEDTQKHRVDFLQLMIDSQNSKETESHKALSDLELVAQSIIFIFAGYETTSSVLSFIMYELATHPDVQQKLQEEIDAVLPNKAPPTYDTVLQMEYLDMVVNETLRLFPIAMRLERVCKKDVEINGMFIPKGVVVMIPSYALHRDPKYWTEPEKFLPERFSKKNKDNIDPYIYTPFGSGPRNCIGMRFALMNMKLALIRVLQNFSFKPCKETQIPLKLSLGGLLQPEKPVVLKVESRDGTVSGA

In assay [14] the target is Nuclear receptor subfamily 1 group I member 2 (Homo sapiens) (UniProt O75469). In words: CYP3A4 induction through human pregnane X receptor (PXR) by small molecules, qHTS assay (AID 1346984). Note: nearly all actives have a fitted effect of over 40% in size. Put shortly: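 After 24 h at 37C with compound, DPX-2 cells (HepG2, co-transfected PXR response element and CYP3A4 promoter-luciferase) got 3uM final P450-Glo Luciferin-IPA for 3 h; One-Glo luminescence followed.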
Sequence of Nuclear receptor subfamily 1 group I member 2 (Homo sapiens) (O75469 whole entry, looked up): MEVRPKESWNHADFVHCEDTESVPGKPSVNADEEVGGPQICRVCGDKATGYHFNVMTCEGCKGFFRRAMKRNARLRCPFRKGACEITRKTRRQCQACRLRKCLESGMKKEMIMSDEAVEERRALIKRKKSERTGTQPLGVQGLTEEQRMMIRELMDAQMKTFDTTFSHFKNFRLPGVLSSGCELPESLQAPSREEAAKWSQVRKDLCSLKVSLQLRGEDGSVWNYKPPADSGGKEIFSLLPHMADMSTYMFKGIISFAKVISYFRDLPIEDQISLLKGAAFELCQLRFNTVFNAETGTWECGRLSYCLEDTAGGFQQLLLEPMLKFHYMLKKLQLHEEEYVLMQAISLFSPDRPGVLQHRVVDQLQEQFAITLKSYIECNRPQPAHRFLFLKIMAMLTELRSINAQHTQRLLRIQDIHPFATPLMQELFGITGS

Assay [15] addresses Cytochrome P450 1A2 (Homo sapiens) (UniProt P05177). In words: Cytochrome P450 Family 1 Subfamily A Member 2 (CYP1A2) small molecule antagonists: luciferase reporter qHTS assay (AID 1671199). Note: nearly all actives have a fitted effect of over 50% in size. Note: potency is the fitted concentration of half-maximal effect. Put shortly: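 Read-out is luminescence from luciferin detection reagent (20 min) proportional to CYP1A2 activity; compounds in DMSO preincubated 10 min with enzyme and proluciferin substrate, then NADPH regeneration solution, 1 h, room temperature.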

Each structure is given as a SMILES string. Values without a mark were called inactive. Results filed as inconclusive are left out. The source made the active and inactive calls. Calls come from the whole dose curve; as a rule, active = well fitted curve in the direction sought with a large enough effect in the repeat runs; inconclusive = weak or mixed curves; inactive = no such curve, though single readings can be large; an effect the other way counts as inactive or inconclusive.
% is set by controls: 0 for no effect and ±100 for the full control effect.

Sequence of Nuclear receptor subfamily 1 group I member 2 (Rattus norvegicus) (Q9R1A7 whole entry, looked up): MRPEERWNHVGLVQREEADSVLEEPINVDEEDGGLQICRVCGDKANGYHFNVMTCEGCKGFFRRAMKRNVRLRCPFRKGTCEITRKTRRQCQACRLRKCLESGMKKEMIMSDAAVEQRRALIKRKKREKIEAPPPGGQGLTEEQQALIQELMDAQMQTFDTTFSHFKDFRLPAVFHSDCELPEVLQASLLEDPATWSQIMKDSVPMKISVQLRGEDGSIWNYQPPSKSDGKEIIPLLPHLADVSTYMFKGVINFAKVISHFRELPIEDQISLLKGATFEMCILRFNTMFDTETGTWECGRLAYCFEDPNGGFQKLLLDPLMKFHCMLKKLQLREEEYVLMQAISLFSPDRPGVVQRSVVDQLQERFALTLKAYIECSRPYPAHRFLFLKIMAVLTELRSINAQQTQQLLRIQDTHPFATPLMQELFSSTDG
Sequence of Cytochrome P450 2C19 (Homo sapiens) (P33261 whole entry, looked up): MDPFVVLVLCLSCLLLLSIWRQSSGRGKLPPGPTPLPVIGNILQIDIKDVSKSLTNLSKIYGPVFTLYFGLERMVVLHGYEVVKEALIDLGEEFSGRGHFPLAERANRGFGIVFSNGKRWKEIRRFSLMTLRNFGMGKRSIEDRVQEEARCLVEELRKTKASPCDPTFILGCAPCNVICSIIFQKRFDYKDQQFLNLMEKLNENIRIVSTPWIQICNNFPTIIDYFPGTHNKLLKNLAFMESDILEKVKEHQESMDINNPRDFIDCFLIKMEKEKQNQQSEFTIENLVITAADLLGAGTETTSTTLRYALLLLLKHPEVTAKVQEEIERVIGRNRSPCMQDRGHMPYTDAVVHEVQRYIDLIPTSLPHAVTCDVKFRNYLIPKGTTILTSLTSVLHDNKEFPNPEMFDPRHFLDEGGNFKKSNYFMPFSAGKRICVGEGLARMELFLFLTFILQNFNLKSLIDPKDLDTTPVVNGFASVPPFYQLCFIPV
Sequence of Cytochrome P450 2D6 (Homo sapiens) (P10635 whole entry, looked up): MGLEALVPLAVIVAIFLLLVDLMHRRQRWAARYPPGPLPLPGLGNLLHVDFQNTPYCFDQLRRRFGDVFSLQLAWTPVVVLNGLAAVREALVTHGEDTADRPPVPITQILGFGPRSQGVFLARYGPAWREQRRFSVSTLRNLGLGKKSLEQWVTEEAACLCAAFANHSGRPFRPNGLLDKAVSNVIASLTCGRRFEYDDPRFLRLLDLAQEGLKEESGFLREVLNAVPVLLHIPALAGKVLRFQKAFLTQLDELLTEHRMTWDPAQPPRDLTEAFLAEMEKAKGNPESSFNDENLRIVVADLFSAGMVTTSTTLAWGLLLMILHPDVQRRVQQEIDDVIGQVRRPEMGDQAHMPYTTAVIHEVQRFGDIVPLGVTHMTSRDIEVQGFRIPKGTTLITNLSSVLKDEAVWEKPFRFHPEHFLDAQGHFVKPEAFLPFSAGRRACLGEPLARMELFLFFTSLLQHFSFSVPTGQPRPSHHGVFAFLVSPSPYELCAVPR
Sequence of Voltage-gated inwardly rectifying potassium channel KCNH2 (Homo sapiens) (Q12809 whole entry, looked up): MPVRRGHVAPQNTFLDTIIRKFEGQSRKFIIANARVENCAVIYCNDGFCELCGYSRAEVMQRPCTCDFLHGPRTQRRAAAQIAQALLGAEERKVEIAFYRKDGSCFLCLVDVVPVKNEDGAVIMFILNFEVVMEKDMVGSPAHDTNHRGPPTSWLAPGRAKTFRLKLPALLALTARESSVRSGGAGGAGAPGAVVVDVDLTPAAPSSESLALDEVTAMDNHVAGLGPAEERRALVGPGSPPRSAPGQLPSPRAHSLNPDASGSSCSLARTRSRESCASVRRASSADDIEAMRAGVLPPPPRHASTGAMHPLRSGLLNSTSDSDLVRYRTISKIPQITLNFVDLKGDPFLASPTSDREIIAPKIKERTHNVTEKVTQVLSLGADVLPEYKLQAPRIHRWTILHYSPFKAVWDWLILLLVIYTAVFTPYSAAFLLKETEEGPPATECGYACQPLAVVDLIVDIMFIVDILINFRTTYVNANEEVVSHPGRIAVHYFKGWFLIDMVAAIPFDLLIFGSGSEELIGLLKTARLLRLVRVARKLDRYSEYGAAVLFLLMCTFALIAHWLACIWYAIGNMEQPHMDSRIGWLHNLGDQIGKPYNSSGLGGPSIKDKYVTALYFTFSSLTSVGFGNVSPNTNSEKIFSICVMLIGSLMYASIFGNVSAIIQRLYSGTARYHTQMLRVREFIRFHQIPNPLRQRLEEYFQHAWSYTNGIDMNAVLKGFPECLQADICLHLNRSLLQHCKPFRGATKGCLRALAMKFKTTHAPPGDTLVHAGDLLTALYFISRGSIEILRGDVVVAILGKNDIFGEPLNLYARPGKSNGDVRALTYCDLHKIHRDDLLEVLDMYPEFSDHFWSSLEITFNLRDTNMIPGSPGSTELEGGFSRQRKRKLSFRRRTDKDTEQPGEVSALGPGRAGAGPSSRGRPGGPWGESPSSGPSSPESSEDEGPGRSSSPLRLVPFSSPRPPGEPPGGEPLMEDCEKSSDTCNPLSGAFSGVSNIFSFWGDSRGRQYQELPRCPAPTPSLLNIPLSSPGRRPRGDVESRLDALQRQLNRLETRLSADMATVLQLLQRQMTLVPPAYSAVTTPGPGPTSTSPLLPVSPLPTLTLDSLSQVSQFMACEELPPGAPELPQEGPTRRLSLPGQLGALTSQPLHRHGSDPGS
Sequence of Cytochrome P450 2C9 (Homo sapiens) (P11712 whole entry, looked up): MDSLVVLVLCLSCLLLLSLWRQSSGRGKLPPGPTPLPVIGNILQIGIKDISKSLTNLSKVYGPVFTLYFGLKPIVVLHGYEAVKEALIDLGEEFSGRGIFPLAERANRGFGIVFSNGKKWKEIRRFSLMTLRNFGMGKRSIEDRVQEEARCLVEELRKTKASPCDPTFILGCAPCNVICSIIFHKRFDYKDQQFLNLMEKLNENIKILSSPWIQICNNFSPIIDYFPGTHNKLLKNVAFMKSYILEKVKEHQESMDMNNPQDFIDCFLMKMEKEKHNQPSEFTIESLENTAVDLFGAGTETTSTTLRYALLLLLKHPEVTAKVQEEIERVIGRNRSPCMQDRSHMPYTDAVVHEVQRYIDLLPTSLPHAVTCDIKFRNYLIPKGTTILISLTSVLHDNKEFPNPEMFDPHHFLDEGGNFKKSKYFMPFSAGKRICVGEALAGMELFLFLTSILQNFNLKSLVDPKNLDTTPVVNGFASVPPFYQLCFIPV
Sequence of Cytochrome P450 1A2 (Homo sapiens) (P05177 whole entry, looked up): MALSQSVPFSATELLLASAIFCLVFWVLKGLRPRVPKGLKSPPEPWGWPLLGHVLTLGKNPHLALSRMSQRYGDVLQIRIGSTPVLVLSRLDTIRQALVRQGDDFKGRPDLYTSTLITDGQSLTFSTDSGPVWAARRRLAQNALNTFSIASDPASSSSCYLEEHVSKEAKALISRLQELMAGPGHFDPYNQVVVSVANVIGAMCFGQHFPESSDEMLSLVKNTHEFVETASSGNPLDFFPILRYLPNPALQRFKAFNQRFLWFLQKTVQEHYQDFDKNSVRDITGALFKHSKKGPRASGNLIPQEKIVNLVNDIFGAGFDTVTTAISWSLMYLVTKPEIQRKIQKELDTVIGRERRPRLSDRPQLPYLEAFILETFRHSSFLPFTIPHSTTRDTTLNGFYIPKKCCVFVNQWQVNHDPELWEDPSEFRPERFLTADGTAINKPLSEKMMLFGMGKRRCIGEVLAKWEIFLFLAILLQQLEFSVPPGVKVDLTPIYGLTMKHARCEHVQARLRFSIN

On to `Cc1cc(OI)c(C(C)C)cc1-c1cc(C(C)C)c(OI)cc1C`, for which the Potency result in [1], in [2], in [3], in assay [5], in assay [9] and in [12] was “inactive” in each case. For the same compound, the Potency result in assay [13] was “inactive”. Further, the compound was called inactive in assay [4]. The Potency is 29.8 µM (active) in [6], 15.8 µM (active) in assay [8], 8.71 µM (active) in assay [10] and 17.4 µM (active) in assay [11]. Further, in assay [7], the max activation is 0.407%.

As to `CCCOC(=O)c1ccc(N)cc1`, the Potency entry in assay [1], in assay [2], in assay [3], in [5], in assay [6] and in [14] was “inactive” throughout. Further, the Potency result in assay [8] and in assay [12] was “inactive” in each case. The result in [4] was inactive. Besides, in assay [7], the max activation was 14.2%. Also, the Potency in [10] was 24.5 µM (active); in assay [15], 6.45 µM (active).

Consider `OCC1CC=CCC1` (stereo unspecified), for which the Potency entry in assay [1], in assay [2], in assay [3], in assay [5], in assay [6] and in [9] was “inactive” in each case. The Potency entry in assay [10], in assay [11], in assay [15], in assay [12] and in assay [13] was “inactive” throughout. Besides, the compound was called inactive in [4].

In the case of `CCCC1C(CC)=CC(CC)=CN1c1ccccc1` (stereo unspecified), the Potency result in assay [1], in assay [2], in [3] and in assay [5] was “inactive” in each case. In addition, the call in assay [4] was inactive. In addition, the Potency was 24.3 µM (active) in assay [6]; 20 µM (active) in assay [9]; 2 µM (active) in assay [10]; 17.8 µM (active) in [11]; 11.2 µM (active) in assay [15]; 31.7 µM (active) in assay [13].

In the case of `CCNC(=O)N1CCN(CCCC(c2ccc(F)cc2)c2ccc(F)cc2)CC1`, the Potency in assay [1] was 13.3 µM (active); in assay [3] it was 26.6 µM (active); in assay [5] it was 29.8 µM (active); in assay [6] it was 26.6 µM (active); in [12], 107 nM (active). The Potency result in assay [2], in assay [14], in assay [8], in assay [15] and in assay [13] was “inactive” each time. Moreover, in [4], the outcome was inactive. For the same compound, the max activation in assay [7] is -17%.

For `CC(CCc1ccc2c(c1)OCO2)NN` (stereo unspecified), the Potency entry in assay [1], in assay [2], in assay [3], in [5], in [6] and in assay [12] was “inactive” each time. In addition, the result in assay [4] was inactive. Besides, the Potency in [9] was 30.9 µM (active); in [10], 38.9 µM (active); in [11], 15.5 µM (active); in assay [15] it was 1.44 µM (active).

For `N#C/C(=C1\SCC(c2ccccc2Cl)S1)n1ccnc1` (stereo unspecified), the Potency result in [1], in [2], in [3], in [5], in [14] and in assay [12] was “inactive” each time. Besides, in assay [4], the compound was classed as inactive. Besides, the Potency in assay [6] is 26.6 µM (active); in assay [8] it was 14.1 µM (active); in assay [10], 0.0776 µM (active); in assay [11] it was 2.45 µM (active); in assay [15] it was 0.871 µM (active). Also, the max activation in assay [7] is -0.365%.

Turning to `CO[C@@]12[C@H](COC(N)=O)C3=C(C(=O)C(C)=C(N)C3=O)N1C[C@@H]1N[C@@H]12`, the Potency in [1] is 11.9 µM (active); in assay [2], 11.9 µM (active); in assay [3], 13.3 µM (active); in [5] it was 11.9 µM (active); in [15] it was 30.9 µM (active). The call in assay [4] was inactive. For the same compound, the Potency entry in assay [6], in assay [8], in assay [10] and in assay [12] was “inactive” each time.

As for `CC(C)(CCl)c1ccccc1`, the Potency result in [1], in assay [2], in assay [3], in assay [5], in assay [6] and in [9] was “inactive” each time. The Potency result in [10], in assay [11], in [15], in [12] and in assay [13] was “inactive” in each case. Moreover, in assay [4], the outcome was inactive.
